Source: PubChem BioAssay (EPA / NIEHS)
The source made the active and inactive calls. The calls were made as follows: active = hit-call score of the fitted dose curve at least 0.9, where 1 is the maximum; inactive = score below 0.9.

How the values were obtained:
[1] = read-out: TIMP metallopeptidase inhibitor 2 (TIMP2), TIMP2 (gene 7077); assay: BSK_KF3CT_TIMP2: BioMAP Diversity Plus: KF3CT Assay for TIMP metallopeptidase inhibitor 2 (TIMP2) Biomarker Activity (AID 2283071); details: primary human keratinocytes with fibroblasts; actives raise or lower the signal
Method in brief: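 TIMP-2 measured by ELISA at 24 h in human keratinocyte/fibroblast primary co-cultures exposed to chemicals. Both increases and decreases were fitted against DMSO. Parallel cultures were stained with SRB for total protein as an overt-cytotoxicity check.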

[2] = read-out: Transforming growth factor beta 1 (TGFb1), TGFB1 (gene 7040); assay: BSK_KF3CT_TGFb1: BioMAP Diversity Plus: KF3CT Assay for Transforming growth factor beta 1 (TGFb1) Biomarker Activity (AID 2283072); details: primary human keratinocytes with fibroblasts; actives raise or lower the signal
Method in brief: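 ELISA quantifies TGF-b1 at 24 h post-dose in a primary human skin co-culture of keratinocytes and fibroblasts, with gain or loss judged against DMSO. Parallel SRB total-protein staining flags overt cytotoxicity.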

[3] = read-out: C-C motif chemokine 2 (Homo sapiens) (UniProt P13500); assay: BSK_KF3CT_MCP1: BioMAP Diversity Plus: KF3CT Assay for Monocyte Chemoattractant Protein 1 (MCP1/CCL2) Biomarker Activity (AID 2283073); details: primary human keratinocytes with fibroblasts; actives raise or lower the signal
Method in brief: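 Human keratinocyte plus foreskin fibroblast primary co-culture exposed to chemical for 24 h. MCP-1 levels measured by ELISA. Bidirectional curve fitting relative to DMSO negative control as baseline.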

[4] = read-out: Matrix Metallopeptidase 9 (MMP9), MMP9 (gene 4318); assay: BSK_KF3CT_MMP9: BioMAP Diversity Plus: KF3CT Assay for Matrix Metallopeptidase 9 (MMP9) Biomarker Activity (AID 2283074); details: primary human keratinocytes with fibroblasts; actives raise or lower the signal
Method in brief: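 ELISA read-out of MMP-9 at 24 h post-dosing in a co-culture of human skin keratinocytes and foreskin fibroblasts. Gain or loss of signal was fitted in both directions against DMSO.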

[5] = read-out: urokinase plasminogen activator (uPA), PLAU (gene 5328); assay: BSK_KF3CT_uPA: BioMAP Diversity Plus: KF3CT Assay for urokinase plasminogen activator (uPA) Biomarker Activity (AID 2283075); details: primary human keratinocytes with fibroblasts; actives raise or lower the signal
Method in brief: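 Skin co-culture (keratinocytes + foreskin fibroblasts), human primary; 24 h post-dose; uPA by ELISA; gain/loss fit vs DMSO baseline.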

[6] = read-out: E-selectin (Homo sapiens) (UniProt P16581); assay: BSK_LPS_Eselectin: BioMAP Diversity Plus: LPS Assay for Eselectin Biomarker Activity (AID 2283077); details: primary human HUVEC with PBMC; actives raise or lower the signal
Method in brief: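 Human umbilical vein endothelial cells co-cultured with peripheral blood mononuclear cells under LPS stimulation; E-selectin measured by ELISA 24 h after chemical dosing. Activity fitted bidirectionally against DMSO as negative control and baseline.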

[7] = read-out: Interleukin-8 (IL8), CXCL8 (gene 3576); assay: BSK_LPS_IL8: BioMAP Diversity Plus: LPS Assay for Interleukin-8 (IL8) Biomarker Activity (AID 2283078); details: primary human HUVEC with PBMC; actives raise or lower the signal
Method in brief: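 Human umbilical vein endothelial cells co-cultured with PBMC were stimulated with LPS; IL-8 levels were measured by ELISA 24 h after chemical dosing. Activity was fitted bidirectionally against DMSO as negative control and baseline.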

[8] = BSK_LPS_SRB: Viability Assessment in the BioMAP Diversity Plus: LPS Assay (AID 2283079); details: primary human HUVEC with PBMC;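 also: total protein by sulforhodamine B absorbance as a cytotoxicity measure; measured one day after compound addition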
Method in brief: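 Human umbilical vein endothelial cells co-cultured with PBMC (LPS system) were dosed for 24 h. Total protein was stained with 0.1% sulforhodamine B after 10% TCA fixation, read at 560 nm, and fitted bidirectionally against DMSO baseline.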

[9] = read-out: Interleukin-1 alpha (IL1a), IL1A (gene 3552); assay: BSK_LPS_IL1a: BioMAP Diversity Plus: LPS Assay for Interleukin-1 alpha (IL1a) Biomarker Activity (AID 2283080); details: primary human HUVEC with PBMC; actives raise or lower the signal
Method in brief: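 Human umbilical vein endothelial cells co-cultured with peripheral blood mononuclear cells were LPS-stimulated and exposed to test chemicals for 24 h. IL-1 alpha was quantified by ELISA, with bidirectional curve fitting against DMSO as the negative control and baseline.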

[10] = read-out: Monocyte Chemoattractant Protein-1 (MCP1), CCL2 (gene 6347); assay: BSK_LPS_MCP1: BioMAP Diversity Plus: LPS Assay for Monocyte Chemoattractant Protein-1 (MCP1) Biomarker Activity (AID 2283081); details: primary human HUVEC with PBMC; actives raise or lower the signal
Method in brief: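 HUVEC plus PBMC co-culture (human primary cells, LPS system) exposed to test chemical for 24 h; MCP-1 measured by ELISA. Bidirectional curve fitting against DMSO baseline; parallel SRB total-protein staining flags overt cytotoxicity.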

[11] = BSK_LPS_PGE2: BioMAP Diversity Plus: LPS Assay for Prostaglandin E2 (PGE2) Biomarker Activity (AID 2283082); details: primary human HUVEC with PBMC; actives raise or lower the signal
Method in brief: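 PGE2 release measured by ELISA in an LPS-activated co-culture of human umbilical vein endothelial cells and peripheral blood mononuclear cells, read at 24 h post-dosing. DMSO served as baseline for bidirectional curve fitting.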

[12] = read-out: Macrophage colony-stimulating factor (MCSF), CSF1 (gene 1435); assay: BSK_LPS_MCSF: BioMAP Diversity Plus: LPS Assay for Macrophage colony-stimulating factor (MCSF) Biomarker Activity (AID 2283083); details: primary human HUVEC with PBMC; actives raise or lower the signal
Method in brief: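 Human umbilical vein endothelial cells co-cultured with peripheral blood mononuclear cells were exposed to compound for 24 h. M-CSF levels were measured by ELISA, and bidirectional curve fitting used DMSO as the negative control and baseline.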

[13] = read-out: Tissue Factor, F3 (gene 2152); assay: BSK_LPS_TissueFactor: BioMAP Diversity Plus: LPS Assay for Tissue Factor Biomarker Activity (AID 2283084); details: primary human HUVEC with PBMC; actives raise or lower the signal
Method in brief: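 Human umbilical vein endothelial cells co-cultured with peripheral blood mononuclear cells were dosed and stimulated with LPS. Cell-surface CD142 was quantified by ELISA at 24 h. Activity was fitted bidirectionally against DMSO baseline.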

[14] = read-out: Tumor necrosis factor (Homo sapiens) (UniProt P01375); assay: BSK_LPS_TNFa: BioMAP Diversity Plus: LPS Assay for Tumour Necrosis Factor alpha (TNFa) Biomarker Activity (AID 2283085); details: primary human HUVEC with PBMC; actives raise or lower the signal
Method in brief: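 TNFa was quantified by ELISA in LPS-activated co-cultures of human endothelial cells and PBMC, 24 h post-dosing. Both increases and decreases versus DMSO were fitted.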

[15] = read-out: Vascular cell adhesion molecule 1 (VCAM1), VCAM1 (gene 7412); assay: BSK_LPS_VCAM1: BioMAP Diversity Plus: LPS Assay for Vascular cell adhesion molecule 1 (VCAM1) Biomarker Activity (AID 2283086); details: primary human HUVEC with PBMC; actives raise or lower the signal
Method in brief: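 VCAM-1 quantified by ELISA in an LPS-activated co-culture of human endothelial cells and peripheral blood mononuclear cells, read 24 h post-treatment. Fitted in both directions versus DMSO; parallel SRB staining flags overt cytotoxicity.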

[16] = read-out: CD38, CD38 (gene 952); assay: BSK_SAg_CD38: BioMAP Diversity Plus: SAg Assay for CD38 Biomarker Activity (AID 2283087); details: primary human HUVEC with PBMC; actives raise or lower the signal
Method in brief: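 CD38 quantified by ELISA (fluorescence) in a superantigen-activated endothelial cell–PBMC co-culture at 24 h post-dose. Activity fitted in both directions relative to DMSO; parallel SRB and Alamar Blue cytotoxicity read-outs.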

[17] = read-out: CD40, CD40 (gene 958); assay: BSK_SAg_CD40: BioMAP Diversity Plus: SAg Assay for CD40 Biomarker Activity (AID 2283088); details: primary human HUVEC with PBMC; actives raise or lower the signal
Method in brief: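 Human umbilical vein endothelial cells co-cultured with PBMC; CD40 levels measured by ELISA with fluorescence read-out 24 h after chemical dosing. Gain or loss of signal fitted bidirectionally against DMSO baseline.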

[18] = read-out: CD69, CD69 (gene 969); assay: BSK_SAg_CD69: BioMAP Diversity Plus: SAg Assay for CD69 Biomarker Activity (AID 2283089); details: primary human HUVEC with PBMC; actives raise or lower the signal
Method in brief: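 Primary human vascular co-culture (umbilical vein endothelium with peripheral blood mononuclear cells) exposed to test chemical for 24 h. CD69 levels quantified by fluorescence ELISA; DMSO served as negative control for bidirectional fitting.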

[19] = read-out: Monocyte Chemoattractant Protein-1 (MCP1), CCL2 (gene 6347); assay: BSK_SAg_MCP1: BioMAP Diversity Plus: SAg Assay for Monocyte Chemoattractant Protein-1 (MCP1) Biomarker Activity (AID 2283090); details: primary human HUVEC with PBMC; actives raise or lower the signal
Method in brief: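 Values derive from bidirectional fitting of ELISA-measured MCP1 against DMSO controls. Readings were taken 24 h after dosing human vascular endothelial cells co-cultured with peripheral blood mononuclear cells under superantigen stimulation.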

[20] = read-out: CD40, CD40 (gene 958); assay: BSK_LPS_CD40: BioMAP Diversity Plus: LPS Assay for CD40 Biomarker Activity (AID 2283076); details: primary human HUVEC with PBMC; actives raise or lower the signal
Method in brief: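 Primary human umbilical vein endothelial cells co-cultured with peripheral blood mononuclear cells, LPS-stimulated, were dosed with chemical and read 24 h later. CD40 levels were measured by ELISA and fitted bidirectionally against DMSO as negative control and baseline.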

Measured: outcome

Sequence of E-selectin (Homo sapiens) (P16581 whole entry, looked up): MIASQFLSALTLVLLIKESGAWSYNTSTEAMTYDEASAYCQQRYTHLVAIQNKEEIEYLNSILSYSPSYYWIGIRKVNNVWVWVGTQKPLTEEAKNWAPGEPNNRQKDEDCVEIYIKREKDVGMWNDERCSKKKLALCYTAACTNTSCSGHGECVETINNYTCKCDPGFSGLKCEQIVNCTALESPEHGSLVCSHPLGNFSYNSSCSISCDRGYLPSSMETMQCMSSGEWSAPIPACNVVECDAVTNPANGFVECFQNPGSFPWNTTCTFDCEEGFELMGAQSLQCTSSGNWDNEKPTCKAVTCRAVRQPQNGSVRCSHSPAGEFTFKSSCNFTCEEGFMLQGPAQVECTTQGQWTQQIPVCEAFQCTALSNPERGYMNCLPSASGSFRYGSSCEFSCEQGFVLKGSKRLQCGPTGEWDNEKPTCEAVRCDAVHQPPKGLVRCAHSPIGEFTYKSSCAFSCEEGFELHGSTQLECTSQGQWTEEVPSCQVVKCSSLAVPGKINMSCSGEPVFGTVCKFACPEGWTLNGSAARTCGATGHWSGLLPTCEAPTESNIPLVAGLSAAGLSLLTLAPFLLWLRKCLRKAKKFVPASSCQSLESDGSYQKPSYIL
Sequence of Tumor necrosis factor (Homo sapiens) (P01375 whole entry, looked up): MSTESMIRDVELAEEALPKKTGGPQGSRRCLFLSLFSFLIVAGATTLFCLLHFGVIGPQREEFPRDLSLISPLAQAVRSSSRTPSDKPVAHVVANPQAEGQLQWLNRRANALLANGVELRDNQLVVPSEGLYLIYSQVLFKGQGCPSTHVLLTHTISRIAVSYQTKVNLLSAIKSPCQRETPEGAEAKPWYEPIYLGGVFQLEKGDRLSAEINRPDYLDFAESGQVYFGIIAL

CC1=NNC(=O)N(/N=C/c2cccnc2)C1
inactive: [1] | [2] | [3] | [4] | [5] | [6] | [7] | [8] | [9] | [10] | [11] | [12] | [13] | [14] | [15] | [16] | [17] | [18] | [19]

COc1cccc(C(=O)NN(C(=O)c2cc(C)cc(C)c2)C(C)(C)C)c1C
inactive: [1] | [2] | [3] | [4] | [5] | [20] | [6] | [7] | [8] | [9] | [10] | [11] | [12] | [13] | [14] | [15] | [16] | [17] | [19]

Nc1c(Cl)cc([N+](=O)[O-])cc1Cl
inactive: [1] | [2] | [3] | [4] | [5] | [6] | [7] | [8] | [9] | [10] | [11] | [12] | [13] | [14] | [15] | [16] | [17] | [19]
